Reference: PubChem BioAssay
Calls of active or inactive are those of the source.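 Rule for the calls, unless noted: active = NADPH fluorescence slope more negative than the mean of all samples by about 3 SD, 99.7% confidence; inactive = the rest.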

What was measured:
[1] = inhibitors of TNFa-induced NFkB p65 translocation, primary screen, imaging, HUVEC, MLSMR starter and 10KST1 sets (AID 438;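 active = inhibition above 20% together with a positive visual image hit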;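 note: compound added about 3h40 before a 20 min TNFalpha stimulation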;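 for inhibition: signal is the nuclear over cytoplasmic p65 intensity ratio per well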); conditions: HUVEC TNFa-induced p65 nuclear translocation; cell count: measured here: nuclei count (cytotoxicity indicator), at 2.08 µM; inhibition: at 2 µM, stronger effect = higher value, 0% TNFa-plus-vehicle, 100% no-TNFa wells
[2] = inhibitors of mutant huntingtin aggregation, primary screen, imaging, exon1htt(103Q)mCFP cells, high-content imaging (AID 483;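 active = visual image review flags a hit and inhibition of aggregation exceeds 20%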;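 note: compound exposure lasted 3 days before fixation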;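 for nuclei count: percent of the per-plate median nuclei count of sample wells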); conditions: exon1htt(103Q)mCFP cell line, aggregate imaging, at 2 µM; inhibition of aggregation: stronger effect = higher value; nuclei count: measured here: cell count, toxicity
[3] = inhibitors of E-selectin induction by TNFa, primary screen, imaging, HUVEC, immunofluorescence, MLSMR starter and 10KST1 sets (AID 487;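 active = visually confirmed hit in the image check and inhibition above 20%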;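 for inhibition: signal is fraction of cell area covered by stained E-selectin grains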;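 for nuclei count: 100% = median nuclei count of all wells on the same plate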); conditions: HUVEC TNFalpha-induced E-selectin immunofluorescence imaging, at 2 µM; inhibition: stronger effect = higher value; nuclei count: measured here: cell number, toxicity
[4] = target: Voltage-gated potassium channel subunit beta-2 (Rattus norvegicus) (UniProt P62483); assay: KvBeta enzyme negative modulators, primary screen, biochemical, NADPH fluorescence (AID 622;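 active = fluorescence slope higher than the sample average by over 3 SD, cut at about -0.22 in these data, passing the limit was not always enough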;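 note: slope of raw intensity against log time taken from 70 to 1610 s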); conditions: recombinant KvBeta, 4-cyanobenzaldehyde reduction, at 10 µM, stronger effect = higher value
Chain of Voltage-gated potassium channel subunit beta-2 (Rattus norvegicus) (P62483 whole entry, looked up): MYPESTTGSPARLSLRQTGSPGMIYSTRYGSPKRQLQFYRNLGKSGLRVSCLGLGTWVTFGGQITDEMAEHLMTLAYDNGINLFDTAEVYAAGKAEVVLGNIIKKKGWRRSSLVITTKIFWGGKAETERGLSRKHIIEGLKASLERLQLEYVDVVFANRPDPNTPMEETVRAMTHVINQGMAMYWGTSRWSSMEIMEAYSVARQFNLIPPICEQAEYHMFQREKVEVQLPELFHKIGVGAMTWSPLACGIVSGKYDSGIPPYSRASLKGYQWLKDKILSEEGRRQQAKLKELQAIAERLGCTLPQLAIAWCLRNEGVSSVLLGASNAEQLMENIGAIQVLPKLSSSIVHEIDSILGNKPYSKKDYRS

[5] = target: Voltage-gated potassium channel subunit beta-2 (Rattus norvegicus) (UniProt P62483); assay: KvBeta positive modulators, primary screen, biochemical, NADPH fluorescence (AID 623); conditions: Recombinant KvBeta, NADPH fluorescence decrease slope, 10 min; at 10 µM; stronger effect = lower value;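 note: fluorescence intensity change per second fitted from 20 to 320 s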
[6] = target: Alpha-2C adrenergic receptor (Homo sapiens) (UniProt P18825); assay: modulators of alpha2C/GIRK thallium flux, primary screen, cell-based, HEK293 alpha2C/GIRK1/2 (AID 624;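 active = fluorescence slope after compound addition differing from the mean of all screened samples at 99.7% confidence, in either direction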;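 note: slope of fluorescence ratio to pre-addition baseline per second over 15 to 24 s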); conditions: thallium flux BTC fluorescence, at 10 µM, actives lie on both sides
Chain of Alpha-2C adrenergic receptor (Homo sapiens) (P18825 whole entry, looked up): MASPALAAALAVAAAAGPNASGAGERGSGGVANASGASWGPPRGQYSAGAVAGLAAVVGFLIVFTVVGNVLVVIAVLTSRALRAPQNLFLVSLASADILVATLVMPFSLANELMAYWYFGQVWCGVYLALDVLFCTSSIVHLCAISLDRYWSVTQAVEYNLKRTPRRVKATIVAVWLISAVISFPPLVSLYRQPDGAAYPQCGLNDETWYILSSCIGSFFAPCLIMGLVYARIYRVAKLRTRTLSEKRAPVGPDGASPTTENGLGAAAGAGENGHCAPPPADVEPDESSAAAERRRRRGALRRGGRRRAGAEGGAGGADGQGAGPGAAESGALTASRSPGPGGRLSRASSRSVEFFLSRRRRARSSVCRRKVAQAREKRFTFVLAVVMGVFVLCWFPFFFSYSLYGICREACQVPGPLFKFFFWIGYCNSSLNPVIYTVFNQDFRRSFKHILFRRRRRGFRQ

[7] = inhibitors of Sendai virus-induced IRF3 signaling, primary screen, TLR/RLR signaling modifier project, cell-based, Sendai virus stimulus, luciferase, 10K MLSCN set (AID 602276;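 active = inhibition at or above 50% at 10 µM; inactive = inhibition below 50%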;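 note: firefly luciferase from ISG56 promoter only with Renilla not read in this screen; 0% = Sendai virus plus DMSO and 100% = medium plus DMSO without virus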); conditions: HEK293 RL24 IRF3 luciferase reporter, at 10 µM, stronger effect = higher value
[8] = inhibitors of poly I:C-induced TLR3 signaling, primary screen, cell-based, poly I:C stimulus, luciferase, 10K MLSCN set (AID 602277;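 active = inhibition of the reporter signal at or above 50%; inactive = inhibition below 50%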); conditions: HEK293-TLR3 RL24 IRF3 luciferase reporter, at 10 µM, stronger effect = higher value

Row | Compound | cell count [1] | inhibition [1] | inhibition of aggregation [2] | nuclei count [2] [%] | inhibition [3] | nuclei count [3] [%] | fluorescence slope [4] | NADPH fluorescence slope [5] | slope [6] | inhibition [7] | inhibition [8]
1 | FC(F)(F)c1nnc2sc(-c3cccs3)nn12 | 382 | -4% (inactive) | -16.2% (inactive) | 84.9 | -28.5% (inactive) | 96.5 | -0.567 (inactive) | -4.5e-05 (inactive) | 0.00576 (inactive) | 10.9% (inactive) | 11.3% (inactive)
2 | CCCCCCn1c(SCC(=O)OC)nc2c1c(=O)[nH]c(=O)n2C | 502 | -5.9% (inactive) | 25.4% (inactive) | 71.7 | 5% (inactive) | 91.4 | -0.42 (inactive) | -5.2e-05 (inactive) | 0.00477 (inactive) | 9.4% (inactive) | 31.6% (inactive)
3 | N=c1c(C(=O)NCc2ccc3c(c2)OCO3)cc2c(=O)n3ccccc3nc2n1Cc1cccnc1 | 690 | -5.2% (inactive) | -21.7% (inactive) | 72.7 | -18.5% (inactive) | 109 | -0.427 (inactive) | 3.2e-05 (inactive) | 0.00617 (inactive) | 13.3% (inactive) | 23.4% (inactive)
4 | O=C(NC1CC1)c1ccc(S(=O)(=O)NCC2CCCCC2)cc1 | 535 | -8% (inactive) | 18.7% (inactive) | 102 | -58.9% (inactive) | 112 | -0.508 (inactive) | 2.4e-05 (inactive) | 0.00635 (inactive) | 3.23% (inactive) | 5.07% (inactive)
5 | Cc1nnc(SCc2ccccc2F)n1NCc1cccs1 | 767 | -3.9% (inactive) | -8.1% (inactive) | 106 | -71% (inactive) | 113 | -0.47 (inactive) | -4.7e-05 (inactive) | 0.00631 (inactive) | -2.84% (inactive) | -9.57% (inactive)
6 | O=C(O)CC1=C(O)C(=O)N(c2ccccc2)C1c1ccccc1 (stereo not drawn) | 405 | 1.1% (inactive) | 6.7% (inactive) | 111 | -61.5% (inactive) | 117 | -0.391 (inactive) | -4e-05 (inactive) | 0.00537 (inactive) | 4.01% (inactive) | 29.8% (inactive)
7 | CC1CN(S(=O)(=O)c2ccc(Cl)c(C(F)(F)F)c2)CC(C)O1 (stereo not drawn) | 390 | 6.1% (inactive) | -1.4% (inactive) | 105 | 0.5% (inactive) | 110 | -0.31 (inactive) | -4e-05 (inactive) | 0.0059 (inactive) | 7.15% (inactive) | 0.275% (inactive)
8 | CCCOc1ccccc1C1CC(=O)Nc2cc3c(cc21)OCCO3 (stereo not drawn) | 647 | 4.9% (inactive) | 6.6% (inactive) | 39.3 | 29.7% (inactive) | 97.2 | -0.628 (inactive) | -2e-05 (inactive) | 0.00236 (inactive) | -3.13% (inactive) | 78% (active)
9 | O=C(NCC1COc2ccccc2O1)C1CCCN(S(=O)(=O)c2cnc[nH]2)C1 (stereo not drawn) | 617 | 7.3% (inactive) | -15.6% (inactive) | 100 | -63.3% (inactive) | 124 | -0.501 (inactive) | -2e-05 (inactive) | 0.00703 (inactive) | 4.57% (inactive) | 24.5% (inactive)
10 | COc1ccc(OC)c(C(C)NC=O)c1 (stereo not drawn) | 438 | 3% (inactive) | 14.2% (inactive) | 108 | -56.8% (inactive) | 108 | -0.449 (inactive) | 1.3e-05 (inactive) | 0.00556 (inactive) | 0.449% (inactive) | 23.1% (inactive)
11 | O=C(Nc1cccc2ccccc12)N1CCOCC1 | 654 | -3.4% (inactive) | -12% (inactive) | 116 | -33.2% (inactive) | 106 | -0.341 (inactive) | -6.3e-05 (inactive) | 0.00634 (inactive) | 18.7% (inactive) | 23.7% (inactive)
12 | CCN(C1CCCCC1)S(=O)(=O)c1ccc(S(=O)(=O)N2CCN(CCC#N)CC2)cc1 | 870 | 3.3% (inactive) | 8% (inactive) | 102 | -28.6% (inactive) | 108 | -0.584 (inactive) | -1.5e-05 (inactive) | 0.00677 (inactive) | -5.6% (inactive) | 52% (active)
13 | COc1cc(C2N=C(c3ccccc3)NO2)cc(Br)c1O (stereo not drawn) | 770 | 4.6% (inactive) | -13.7% (inactive) | 94.3 | -121% (inactive) | 108 | -0.546 (inactive) | 2.2e-05 (inactive) | 0.00675 (inactive) | -15.8% (inactive) | -15.1% (inactive)
14 | COCCn1nnnc1CN(Cc1cccnc1)Cc1cc2cc(OC)ccc2[nH]c1=O | 670 | -10.6% (inactive) | -13.1% (inactive) | 122 | -11.6% (inactive) | 107 | -0.605 (inactive) | -3.4e-05 (inactive) | 0.00315 (inactive) | 14.3% (inactive) | 25.2% (inactive)
15 | COc1ccc(-c2noc(CSc3nc(N)c(-c4ccccc4)c(=O)[nH]3)n2)cc1OC | 338 | 5.8% (inactive) | -0.8% (inactive) | 97.1 | -12.1% (inactive) | 122 | -0.441 (inactive) | 2.8e-05 (inactive) | 0.00653 (inactive) | 12% (inactive) | 15.6% (inactive)
16 | CCCNc1nc2c(c(=O)n(C)c(=O)n2C)n1Cc1cccc(C)c1 | 697 | -3.6% (inactive) | 10.2% (inactive) | 97.4 | -95.3% (inactive) | 148 | -0.567 (inactive) | -2.9e-05 (inactive) | 0.00499 (inactive) | 3.02% (inactive) | 4.07% (inactive)
17 | COC(=O)Cc1cc(=O)[nH]c(Nc2nc3ccccc3o2)n1 | 354 | -1.4% (inactive) | -11.1% (inactive) | 108 | -125% (inactive) | 112 | -0.268 (inactive) | -3.1e-06 (inactive) | 0.00603 (inactive) | -2.52% (inactive) | -64.7% (inactive)
18 | O=C(C1CCCN(S(=O)(=O)c2cccnc2)C1)N1CCN(c2ccccn2)CC1 (stereo not drawn) | 671 | -0.3% (inactive) | -27.9% (inactive) | 108 | -1.7% (inactive) | 108 | -0.581 (inactive) | -1.6e-05 (inactive) | 0.00648 (inactive) | 5.38% (inactive) | 14% (inactive)
19 | CCCSC1=C(C#N)C(c2cc(OC)ccc2OC)CC(=O)N1 (stereo not drawn) | 674 | 5.8% (inactive) | 10.8% (inactive) | 114 | -61.3% (inactive) | 116 | -0.518 (inactive) | -4.2e-05 (inactive) | 0.00728 (inactive) | 18.1% (inactive) | 25.8% (inactive)
20 | CN(C)c1ccc2c(c1)OC(N)=C(C#N)C2c1cccc(F)c1 (stereo not drawn) | 404 | 11.5% (inactive) | -56.1% (inactive) | 3 | -8.8% (inactive) | 103 | -0.515 (inactive) | 1.1e-05 (inactive) | 0.0134 (active) | 36.6% (inactive) | 82.9% (active)
21 | Cc1ccccc1C1CC(c2ccccc2)Nc2ncnn21 (stereo not drawn) | 561 | 0% (inactive) | -26.3% (inactive) | 92.1 | -47% (inactive) | 108 | -0.528 (inactive) | -1.4e-06 (inactive) | 0.00646 (inactive) | 3.07% (inactive) | 15.7% (inactive)
22 | CC(=O)N(C)C1(c2nnnn2CCOC(=O)Nc2ccc(Cl)cc2)CCCCC1 | 498 | 4.3% (inactive) | 5.4% (inactive) | 107 | -33.3% (inactive) | 105 | -0.398 (inactive) | -3.1e-05 (inactive) | 0.00444 (inactive) | 1.79% (inactive) | 20.6% (inactive)
23 | Cc1ccc(N(CC(=O)NCC2CCCO2)S(C)(=O)=O)cc1Cl (stereo not drawn) | 478 | -4.5% (inactive) | 0.2% (inactive) | 114 | -59.9% (inactive) | 121 | -0.292 (inactive) | -1.4e-05 (inactive) | 0.00598 (inactive) | 23.8% (inactive) | 12.4% (inactive)
24 | CCCCN(C)C(=O)c1cn(C)c2ccc(S(=O)(=O)N(C)C)cc2c1=O | 559 | -5.1% (inactive) | 15.7% (inactive) | 76.4 | 39.3% (inactive) | 105 | -0.6 (inactive) | -3.3e-05 (inactive) | 0.00635 (inactive) | 6.56% (inactive) | 27.1% (inactive)
25 | O=C(c1cccc(C(=O)N2CCN(c3ccccc3)CC2)c1)N1CCN(c2ccccc2)CC1 | 667 | -2.6% (inactive) | 1.8% (inactive) | 98.6 | -86.1% (inactive) | 112 | -0.456 (inactive) | 3e-05 (inactive) | 0.00517 (inactive) | 4.89% (inactive) | -1.16% (inactive)
26 | COCCNC(=O)C(c1cccc(OC)c1)N(Cc1cccs1)C(=O)Cn1nnc2ccccc21 (stereo not drawn) | 722 | -15.1% (inactive) | 8% (inactive) | 109 | -34.3% (inactive) | 109 | -0.622 (inactive) | -5.4e-05 (inactive) | 0.00445 (inactive) | 12.4% (inactive) | 20.1% (inactive)
27 | COc1ccc2c(c1)OC(O)(C(F)F)CC2=O (stereo not drawn) | 406 | 1.5% (inactive) | 5.7% (inactive) | 91.2 | -205% (inactive) | 96.2 | -0.398 (inactive) | 2.1e-05 (inactive) | 0.00381 (inactive) | 6.89% (inactive) | 28.4% (inactive)
28 | CSCCC(NS(=O)(=O)c1ccc2c(c1)oc(=O)n2C)C(=O)NC1CCCCC1 (stereo not drawn) | 627 | -6% (inactive) | 7.8% (inactive) | 93 | -35.6% (inactive) | 106 | -0.584 (inactive) | -3.7e-05 (inactive) | 0.00669 (inactive) | 11.8% (inactive) | 25.6% (inactive)
